Screens as filed in PubChem BioAssay.
GLS inh – blocks human kidney-isoform glutaminase activity; Potency, µM (titrated, usually from 45.5 µM), inactives show at the highest dose activity change, negative = inhibition, hits mostly inhibitors; GLS enzymatic activity, qHTS titration; actives 0.21% (n = 410,000); O94925; further: on the % scale 0 is the no-effect control and ±100 the full control effect
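Read-out is an Amplex red fluorescence increase coupled through glutamate oxidase and HRP, measured before and after 30 min room-temperature incubation. hKGA is in 45 mM KH2PO4 (pH 8.2) with 0.02% Tween-20; glutamine added as 1mM solution.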
PGK inhibitor – T. brucei PGK inhibition; P07378; PGK/GAPDH coupled, Kinase-Glo luminescence, 60 min; Potency, µM (series often up to 57.5 µM), for inactives: at the top dose activity change, negative = inhibition, most hits filed as inhibitors; actives 0.043% (n = 380,000); AID 602233; further: on the % scale 0 is the no-effect control and ±100 the full control effect; nearly all actives have a fitted effect of over 60% in size
Target sequence (P07378 whole entry, looked up): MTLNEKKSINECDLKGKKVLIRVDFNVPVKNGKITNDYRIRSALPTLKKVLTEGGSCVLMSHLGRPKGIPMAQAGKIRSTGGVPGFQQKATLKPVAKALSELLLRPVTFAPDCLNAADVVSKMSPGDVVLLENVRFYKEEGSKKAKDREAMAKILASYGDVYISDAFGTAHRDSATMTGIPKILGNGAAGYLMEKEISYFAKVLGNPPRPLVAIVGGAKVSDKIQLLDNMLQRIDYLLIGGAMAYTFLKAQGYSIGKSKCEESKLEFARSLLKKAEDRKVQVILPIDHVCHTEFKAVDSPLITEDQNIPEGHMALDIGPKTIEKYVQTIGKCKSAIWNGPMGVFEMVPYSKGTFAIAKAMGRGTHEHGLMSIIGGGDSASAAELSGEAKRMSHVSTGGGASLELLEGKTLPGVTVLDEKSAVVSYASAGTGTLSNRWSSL
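Luminescent ATP detection (Kinase-Glo Plus) follows a 60-minute room-temperature incubation, with wells lacking PGK as controls. Buffer: 100 mM TEA (pH 7.6), 5 mM MgCl2, 0.01% Tween-20. Coupling enzyme GAPDH (100 nM final) supplies unstable 1,3-BPG in-well.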
Tb PFK block – inhibitors of T. brucei phosphofructokinase | O15648 | T. brucei PFK, ADP-Glo luminescence | Potency, µM (highest dose often 57.5 µM), without a hit: at the highest dose activity, negative = inhibition, most hits filed as inhibitors | actives 0.17% (n = 330,000) | AID 485367;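 further: 0% = uninhibited 1x PFK enzyme wells and -100% = no-enzyme wells; nearly all actives have a fitted effect of over 60% in size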
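Compounds were pin-transferred as a titration series up to 57 uM into substrate buffer (0.5 mM F6P, 0.1 mM ATP, pH 8.0), then 1.25 nM PFK was added and reactions ran 45 min before ADP-Glo detection.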
Pin1 inh – blocks the human prolyl isomerase Pin1 | actives 0.009% (n = 390,000) | Potency, µM (highest dose often 115 µM), without a hit: at the highest dose activity, negative = inhibition, hits mostly inhibitors | Q13526 | Pin1 FP peptide displacement, HiFluor488, 10 min; active means well fitted inhibition curve with a large enough effect in the polarisation, with a control signal flat, not every such curve was filed as active; inconclusive means small, poorly fitted or top-dose-only effect, or effect the other way, or a change in a side signal; inactive means no such curve, though single readings can be large or run the other way; the % refers to the polarisation; further: on the % scale 0 is the no-effect control and ±100 the full control effect
Target sequence (Q13526 whole entry, looked up): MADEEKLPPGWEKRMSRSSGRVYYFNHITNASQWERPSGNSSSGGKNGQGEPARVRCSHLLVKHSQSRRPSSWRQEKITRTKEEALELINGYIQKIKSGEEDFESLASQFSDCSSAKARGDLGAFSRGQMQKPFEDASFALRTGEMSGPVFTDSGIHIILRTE
VDR inhibitor – blocks the human vitamin D receptor; P11473; VDR-SRC2-3 peptide fluorescence polarization, 2 h; Potency, µM, inactives show max response, negative = inhibition, usual class: inhibitors; actives 0.93% (n = 400,000); AID 504847; further: on the % scale 0 is the no-effect control and ±100 the full control effect
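The screen uses fluorescence polarization to detect compounds that interfere with recruitment of the SRC2-3 coactivator peptide to VDR; plates are read after 2 h at room temperature.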
VDR confirm – inhibits human vitamin D receptor, primary hit validation; shares compounds with VDR inhibitor; VDR-coactivator inhibition assay, qHTS confirmation; Potency, µM, hits mostly inhibitors; actives 89% (n = 840); AID 602199
VDR FP – confirmation of human VDR-coactivator binding inhibitors, fluorescein label; shares compounds with VDR inhibitor; AID 602200; VDR-coactivator binding, fluorescein fluorescence polarization; Potency, µM (highest dose often 57.1 µM), for inactives: top-dose activity change, negative = inhibition, hits mostly inhibitors; actives 48% (n = 840)
VDR bla – VDR (human) inhibition, cell-based beta-lactamase validation; shares compounds with VDR inhibitor; VDR beta-lactamase reporter cells, FRET ratio; cells co-treated with VDR agonist LG190178; Potency, µM (highest dose often 46.1 µM), for the others: top-dose activity change, negative = inhibition, usual class: inhibitors; actives 23% (n = 840); further: on the % scale 0 is the no-effect control and ±100 the full control effect
VDR cytotox – cell toxicity, VDR inhibitor hit counter-screen. shares compounds with VDR inhibitor. Potency, µM (highest dose often 48.3 µM), inactives show top-dose activity change, negative = cytotoxicity, most hits filed as cytotoxic. actives 18% (n = 840). cytotoxicity counter-screen, cell viability, qHTS. AID 602204;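 further: plate controls were DMSO for no effect and high-concentration cycloheximide for full effect; nearly all actives have a fitted effect of over 75% in size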
* hit, by the source's call; i = inactive; ? = inconclusive; / = no result shown; [ ] = another dose, or the depositor's remark. Most compounds without a hit are left out; they make up all but 1.1% or so of the library. Unless noted, the call rests on the fitted dose curve; in most records, active means well fitted curve in the direction sought with a large enough effect; inconclusive means small, poorly fitted or top-dose-only effect, or another doubt; inactive means no such curve, though single readings can be large; an effect the other way counts as inactive or inconclusive. Potency means the concentration at half of the fitted maximal effect.

SMILES | GLS inh | PGK inhibitor | Tb PFK block | Pin1 inh | VDR inhibitor | VDR confirm | VDR FP | VDR bla | VDR cytotox
Cc1ccc(-c2nn(-c3ccc(F)cc3F)c3c2cnc2ccc(F)cc23)cc1 | 1.4% | 11.1% | / | -12.2% | 10.6% | / | / | / | /
O=C1/C(=C/c2ccccn2)SC(=S)N1Nc1ncc(C(F)(F)F)cc1Cl | -4.2% | 1.7% | / | 1.5% | 28.2µM* | / | / | / | /
CCN(CC)C(=O)C1=C(C)N(Cc2ccc(OC)cc2)C(=O)C(CC(=O)NCC2CCCCC2)C1 (stereo unspecified) | -2.5% | i | / | / | / | / | / | / | /
COc1ccc(-c2cc(C(F)(F)F)nc(N)n2)cc1 | -1.4% | -4.0% | 0.7% | 0.2% | -8.0% | / | / | / | /
O=C(CN1C(=O)NC2(CCOc3ccccc32)C1=O)NCCc1ccc(F)cc1 (stereo unspecified) | -9.5% | -8.9% | 1.8% | 0.6% | 10.4% | / | / | / | /
CCCn1c(N)c(C(c2ccc(C(=O)OC)cc2)N2CCN(c3ccccc3)CC2)c(=O)[nH]c1=O (stereo unspecified) | 16.4% | 1.6% | -7.3% | -3.7% | -1.6% | / | / | / | /
CCCCCCCCCCCCCCCCCC(=O)OCC(C)O (stereo unspecified) | 44.8% | / | / | / | -2.0% | / | / | / | /
CC1(C)CC(=O)C=C(c2ccc(-c3cnc4ccccc4c3)cc2)C1=O | -2.7% | 3.5% | / | / | / | / | / | / | /
COc1ccc(NC(=O)c2c(NC(=O)COc3ccccc3)sc3c2CCCCC3)cc1 | -20.2% | i | / | 28.7% | -19.7% | / | / | / | /
CCOC(=O)N(C)c1c(CC)nc2c(OCc3ccccc3C)cccn12 | 0.7% | / | / | / | / | / | / | / | /
COc1cccc(-c2cncnc2NCc2ccc(OC)cc2OC)c1 | / | / | / | / | -0.7% | / | / | / | /
COc1cc(OC)c(NS(=O)(=O)c2ccc3c(c2)CCCN3C(C)=O)cc1Cl | 14.2% | 0.2% | / | 3.3% | -1.4% | / | / | / | /
O=C(CSc1nnc(NC(=O)C2CC(=O)N(c3ccc(F)cc3)C2)s1)NCc1ccco1 (stereo unspecified) | 17.0% | -6.8% | -0.4% | -4.6% | 79.4µM* | / | / | / | /
COCCN1CSC(=S)N(Cc2ccco2)C1 | 2.9% | 12.9% | 0.5% | ? | 89.1µM* | / | / | / | /
CCCS(=O)(=O)NC(=O)C1(C)CCN(C(=O)c2ccco2)C1 (stereo unspecified) | -9.3% | / | / | / | / | / | / | / | /
O=[N+]([O-])c1ccc(S(=O)(=O)c2cccc(C(F)(F)F)c2)nc1 | 26.2% | -3.5% | / | -6.4% | 28.2µM* | 6.7* | ? | 16.4µM* | ?
CCOC(=O)C1=C(C)N=c2s/c(=C\c3ccc(OCC(=O)O)cc3)c(=O)n2C1c1ccc(OC(C)C)cc1 (stereo unspecified) | 5.7% | -5.3% | -0.3% | ? | 50.1µM* | / | / | / | /
CC(C)(C)c1cnnn1-c1ccc(C=O)cc1 | 7.2% | 0.5% | -3.9% | 2.5% | -1.8% | / | / | / | /
CCc1nc2nc(C)c(NS(=O)(=O)c3ccc(Cl)cc3)c(=O)n2[nH]1 | 11.6% | 5.5% | -1.5% | -10.4% | 0.9% | / | / | / | /
CCOc1ccccc1NC(=O)c1nc(S(=O)(=O)Cc2ccccc2)ncc1Cl | -4.0% | -3.5% | -16.0% | 38.0% | 11.2µM* | 6.7* | 3.16µM* | 6.51µM* | 8.2µM*
COc1ccccc1NC(=O)c1c(NCc2sccc2C)sc2c1CCCCC2 | -6.3% | -0.1% | / | ? | -14.6% | / | / | / | /
CCCn1c(SCc2nc(-c3ccc(OC)cc3OC)no2)nnc1-c1ccc(Cl)cc1 | 4.5% | 7.1% | / | 3.6% | -10.7% | / | / | / | /
Cc1ccc([C@@H]2CC(=O)[C@@H]3CN(S(=O)(=O)c4ccc(C)cc4)[C@H](c4ccc(Cl)cc4)C[C@@H]3N2S(=O)(=O)c2ccc(Cl)cc2)cc1 | 0.4% | -0.4% | / | / | / | / | / | / | /
CCC(C)NC(=O)c1ccc2nc(-c3ccco3)c(-c3ccco3)nc2c1 (stereo unspecified) | / | / | / | ? | 50.1µM* | / | / | / | /
O=C(/C=C/c1cccc(Cl)c1)c1nc2ccccc2[nH]1 | 7.7% | 6.8% | -3.8% | 10.7% | 44.7µM* | 8.44* | ? | ? | ?
SMILES | GLS inh | PGK inhibitor | Tb PFK block | Pin1 inh | VDR inhibitor | VDR confirm | VDR FP | VDR bla | VDR cytotox
CCOC(=O)C1(C)NC(c2ccccc2F)C2C(=O)N(c3cccc(C(C)=O)c3)C(=O)C21 (stereo unspecified) | ? | 1.7% | -0.9% | 1.1% | 25.1µM* | / | / | / | /
Oc1ccc(C(=S)N2CCN(c3cccc(Cl)c3)CC2)cc1 | 14.2% | -8.1% | -12.6% | -12.9% | ? | ? | ? | -23.2% | 3.7%
COCCNC(=S)Nc1ccc(Cl)c(Cl)c1 | 6.1% | -14.4% | 0.0% | -11.3% | 4.6% | / | / | / | /
Cc1ccc(NC(=O)c2nc(S(=O)(=O)Cc3ccccc3F)ncc2Cl)cc1C | / | / | / | / | / | 3.16* | 3.16µM* | 9.2µM* | 15µM*
CCOC(=O)CCS(=O)(=O)c1nc(-c2ccccc2)cc(C(F)(F)F)n1 | -0.8% | i | -5.4% | 4.8% | 44.7µM* | 5.97* | 10µM* | ? | ?
CCOC(=O)c1ccc(NC(=O)c2nc(S(=O)(=O)Cc3ccccc3)ncc2Cl)cc1 | ? | -9.4% | -8.5% | 26.2% | 31.6µM* | 13.4* | ? | 14.6µM* | 13µM*
O=C1C2C3C=CC(C4CC34)C2C(=O)N1/N=C/c1ccc(-c2cccc([N+](=O)[O-])c2)o1 (stereo unspecified) | -4.4% | -6.5% | -6.9% | 20.2% | -8.1% | / | / | / | /
O=C(NC1(O)C(=O)c2ccccc2C1=O)c1ccccc1 | 3.0% | -17.3% | 12.5% | -0.7% | ? | 1* | 1µM* | 5.8% | 11.9%
COC(=O)c1ccc(NC(=O)c2nc(S(=O)(=O)Cc3cccc(C)c3)ncc2Cl)cc1 | ? | -4.1% | -7.3% | 24.7% | 20µM* | 5.97* | ? | 14.6µM* | 11.6µM*
COC1=C(Nc2ccc(OC)cc2)C(=O)c2ccccc2C1=O | 1.9% | -4.4% | 1.2% | -11.0% | ? | / | / | / | /
NC(=O)c1ccc(N=C2C(=O)Nc3ccc([N+](=O)[O-])cc32)cc1 | 0.2% | -7.7% | -7.4% | 7.6% | ? | 0.631* | 0.708µM* | -16.2% | -20.9%
O=C1CC(c2ccccc2)Sc2ccccc2N1Cc1ccc(F)cc1 (stereo unspecified) | -0.6% | 4.7% | / | 19.3% | -22.8% | / | / | / | /
CN(CCCCCCCCCCN(C)C(=O)Oc1cccc([N+](C)(C)C)c1)C(=O)Oc1cccc([N+](C)(C)C)c1 | 3.6% | 0.4% | -0.1% | -4.5% | 6.3% | / | / | / | /
CC(Oc1ccc(F)cc1)C(=O)Nc1cccc(S(=O)(=O)N(C)c2ccccc2)c1 (stereo unspecified) | -10.1% | -6.9% | / | / | / | / | / | / | /
